Assay [1] can be described thus: NCI Yeast Anticancer Drug Screen. Data for the rad50 strain (AID 155).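 Note: 0% = growth of vehicle-only cultures of the same strain.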 To be noted: S. cerevisiae rad50 strain growth inhibition, stronger effect = higher value. The essentials: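 Compounds were tested on a yeast strain with an engineered DNA damage repair alteration; the reported value is growth inhibition normalised to vehicle treatment.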
A short description of assay [2]: NCI Yeast Anticancer Drug Screen. Data for the mec2-1 strain (AID 157). Particulars: S. cerevisiae mec2-1 strain, stronger effect = higher value. The essentials: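 Yeast mec2-1 mutant treated with compound. Readout: growth inhibition vs vehicle controls.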
A short description of assay [3]: NCI Yeast Anticancer Drug Screen. Data for the sgs1 mgt1 strain (AID 161).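 Note: 0% = growth of cultures given vehicle only.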 To be noted: S. cerevisiae sgs1 mgt1 strain, stronger effect = higher value. In outline:
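Genetically altered yeast, compound exposure, growth inhibition relative to vehicle.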

Assay [4] can be described thus: NCI Yeast Anticancer Drug Screen. Data for the cln2 rad14 strain (AID 165).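 Note: 0% = growth equal to vehicle treated cultures.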 To be noted: S. cerevisiae cln2 rad14 strain, stronger effect = higher value. In outline: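 cln2 rad14 yeast strain; compound exposure; growth inhibition read vs vehicle controls.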
Assay [5] is described as follows: NCI Yeast Anticancer Drug Screen. Data for the bub3 strain (AID 167). To be noted: S. cerevisiae bub3 mutant strain, stronger effect = higher value. The essentials: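 Growth of a checkpoint-deficient yeast mutant is measured after compound exposure. Values represent inhibition relative to vehicle.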
Assay [6] can be described thus: NCI Yeast Anticancer Drug Screen. Data for the mlh1 rad18 strain (AID 175). To be noted: S. cerevisiae mlh1 rad18 strain growth inhibition, stronger effect = higher value. The essentials: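 Yeast w/ defined DNA-repair lesions; compound exposure; growth vs vehicle controls → % inhibition.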
Where [7] appears, read: at 5.0 µM (retest, dose inferred, filed as 0.5).
Setting [8] is: at 50.0 µM (retest, dose inferred, filed as 5.0).

Where “and” joins values, the source holds several entries; their conditions need not be identical. Identical values can stand only once. This is part of a sample that, as a whole, favours compounds with a hit. Of some 79,000 tested, about 15% had one in any assay. Some structures have more than one record in an assay (separate samples or runs), and their calls can disagree. Calls of active or inactive are those of the source. Cut-off read from the data, not from the text of the source: active = growth inhibition above about 70%; inactive = the rest.

Turning to `O=C(NO)c1cccnc1`, the growth inhibition in assay [1] (setting [7]) is 2% (inactive); in assay [1] (setting [8]) it was 3% (inactive); in assay [1] (at 50.0 µM), 66.3% (inactive); in assay [2] (setting [7]), 2% (inactive); in assay [2] (setting [8]) it was -1% (inactive); in assay [2] (at 50.0 µM), 16.1% (inactive). For the same molecule, the growth inhibition was -4% (inactive) in assay [3] (setting [7]); -3% (inactive) in assay [3] (setting [8]); 29.1% (inactive) in assay [3] (at 50.0 µM); 1% (inactive) in assay [4] (setting [7]); 0% (inactive) in assay [4] (setting [8]); 14.8% (inactive) in assay [4] (at 50.0 µM). Also, the growth inhibition in assay [5] (setting [7]) is 4% (inactive); in assay [5] (setting [8]), -2% (inactive); in assay [5] (at 50.0 µM), 11.8% (inactive); in assay [6] (setting [7]), 3% (inactive); in assay [6] (setting [8]) it was 5% (inactive); in assay [6] (at 50.0 µM), 16.4% (inactive).

On to `O=C1COC(=O)/C1=C/c1ccc2c(c1)OCO2`, for which the growth inhibition in assay [1] (setting [7]) was 12% (inactive) and 15% (inactive); in assay [1] (setting [8]), 78% (active) and 86% (active); in assay [1] (at 50.0 µM) it was 76.6% (active) and 77.4% (active); in assay [2] (setting [7]), 16% (inactive) and 26% (inactive); in assay [2] (setting [8]), 84% (active) and 90% (active); in assay [2] (at 50.0 µM) it was 64.1% (inactive) and 84.5% (active). Further, the growth inhibition in assay [3] (setting [7]) was 18% (inactive); in assay [3] (setting [8]) it was 69% (inactive) and 93% (active); in assay [3] (at 50.0 µM), 78.5% (active) and 86.4% (active); in assay [4] (setting [7]), 4% (inactive) and 15% (inactive); in assay [4] (setting [8]) it was 71% (active) and 61% (inactive); in assay [4] (at 50.0 µM), 56% (inactive) and 54.6% (inactive). In addition, the growth inhibition in assay [5] (setting [7]) was 2% (inactive) and 4% (inactive); in assay [5] (setting [8]) it was 82% (active) and 89% (active); in assay [5] (at 50.0 µM), 65.5% (inactive) and 88% (active); in assay [6] (setting [7]), 9% (inactive) and 14% (inactive); in assay [6] (setting [8]), 81% (active); in assay [6] (at 50.0 µM) it was 93.2% (active) and 95.1% (active).

Take `Oc1cc2c3c(c1)c1cc4c(cc1c[n+]3CC2)OCO4`: the growth inhibition in assay [1] (setting [7]) was 42% (inactive) and 11% (inactive); in assay [1] (setting [8]), 72% (active) and 56% (inactive); in assay [1] (at 50.0 µM), -22.4% (inactive) and 52% (inactive); in assay [2] (setting [7]) it was 36% (inactive) and 10% (inactive); in assay [2] (setting [8]), 57% (inactive) and 41% (inactive); in assay [2] (at 50.0 µM), -44.9% (inactive) and 33.4% (inactive). The growth inhibition in assay [3] (setting [7]) was 64% (inactive) and 33% (inactive); in assay [3] (setting [8]), 85% (active) and 63% (inactive); in assay [3] (at 50.0 µM) it was -5.25% (inactive) and 50.9% (inactive); in assay [4] (setting [7]) it was 59% (inactive) and 28% (inactive); in assay [4] (setting [8]), 74% (active) and 39% (inactive); in assay [4] (at 50.0 µM), 0.95% (inactive) and 43.3% (inactive). Further, the growth inhibition in assay [5] (setting [7]) is 63% (inactive) and 23% (inactive); in assay [5] (setting [8]), 84% (active) and 60% (inactive); in assay [5] (at 50.0 µM), -36.8% (inactive) and 31.2% (inactive); in assay [6] (setting [7]), 30% (inactive) and 7% (inactive); in assay [6] (setting [8]), 65% (inactive) and 57% (inactive); in assay [6] (at 50.0 µM), -30.6% (inactive) and 53% (inactive).

Consider `CC[N+](CC)=c1ccc2nc3c(cc(N)c4ccccc43)oc-2c1`, for which the growth inhibition is -8% (inactive) in assay [1] (setting [7]); 42% (inactive) in assay [1] (setting [8]); 71.5% (active) and -20.9% (inactive) in assay [1] (at 50.0 µM); -1% (inactive) in assay [2] (setting [7]); 39% (inactive) in assay [2] (setting [8]); 52.5% (inactive) and -17.7% (inactive) in assay [2] (at 50.0 µM). The growth inhibition was -9% (inactive) in assay [3] (setting [7]); 42% (inactive) in assay [3] (setting [8]); 38.1% (inactive) in assay [3] (at 50.0 µM); -14% (inactive) in assay [4] (setting [7]); 7% (inactive) in assay [4] (setting [8]); 38% (inactive) in assay [4] (at 50.0 µM). The growth inhibition was -4% (inactive) in assay [5] (setting [7]); 19% (inactive) in assay [5] (setting [8]); 63% (inactive) in assay [5] (at 50.0 µM); -6% (inactive) in assay [6] (setting [7]); 27% (inactive) in assay [6] (setting [8]); 68.8% (inactive) and -28.9% (inactive) in assay [6] (at 50.0 µM).

On to `c1ccc(-c2[nH]c3ccccc3c2-c2ccccn2)cc1`, for which the growth inhibition in assay [1] (setting [7]) was 3% (inactive); in assay [1] (setting [8]), 8% (inactive); in assay [1] (at 50.0 µM), 91.8% (active); in assay [2] (setting [7]), -2% (inactive); in assay [2] (setting [8]), -2% (inactive); in assay [2] (at 50.0 µM) it was 99.3% (active). For the same molecule, the growth inhibition was 4% (inactive) in assay [3] (setting [7]); 23% (inactive) in assay [3] (setting [8]); 95.6% (active) in assay [3] (at 50.0 µM); 4% (inactive) in assay [4] (setting [7]); 8% (inactive) in assay [4] (setting [8]); 99.1% (active) in assay [4] (at 50.0 µM). Also, the growth inhibition in assay [5] (setting [7]) was 0% (inactive); in assay [5] (setting [8]) it was 2% (inactive); in assay [5] (at 50.0 µM), 98.7% (active); in assay [6] (setting [7]) it was 5% (inactive); in assay [6] (setting [8]) it was 13% (inactive); in assay [6] (at 50.0 µM) it was 98.8% (active).

Turning to `CCN(C(=O)C(Cl)Cl)C(Cc1ccccc1)c1ccccc1` (stereo unspecified), the growth inhibition in assay [1] (setting [7]) is -1% (inactive); in assay [1] (setting [8]) it was 58% (inactive); in assay [1] (at 50.0 µM), 91.5% (active); in assay [2] (setting [7]), -1% (inactive); in assay [2] (setting [8]), 61% (inactive); in assay [2] (at 50.0 µM) it was 96.3% (active). Further, the growth inhibition was -1% (inactive) in assay [3] (setting [7]); 80% (active) in assay [3] (setting [8]); 93.8% (active) in assay [3] (at 50.0 µM); -4% (inactive) in assay [4] (setting [7]); 74% (active) in assay [4] (setting [8]); 86.8% (active) in assay [4] (at 50.0 µM). In addition, the growth inhibition in assay [5] (setting [7]) was 10% (inactive); in assay [5] (setting [8]), 61% (inactive); in assay [5] (at 50.0 µM) it was 86.8% (active); in assay [6] (setting [7]), 2% (inactive); in assay [6] (setting [8]), 72% (active); in assay [6] (at 50.0 µM), 86% (active).

As to `CCOc1ccc(NC(=O)/C(=C\c2ccc(C)cc2)C(C)=O)cc1`, the growth inhibition in assay [1] (setting [7]) was -17% (inactive); in assay [1] (setting [8]), -1% (inactive); in assay [1] (at 50.0 µM), -32% (inactive) and 8.1% (inactive); in assay [2] (setting [7]), -2% (inactive); in assay [2] (setting [8]), -3% (inactive); in assay [2] (at 50.0 µM) it was -2.3% (inactive) and -25.1% (inactive). For the same molecule, the growth inhibition in assay [3] (setting [7]) was 9% (inactive); in assay [3] (setting [8]), -4% (inactive); in assay [3] (at 50.0 µM) it was 2.9% (inactive) and 3.65% (inactive); in assay [4] (setting [7]), -6% (inactive); in assay [4] (setting [8]), 5% (inactive); in assay [4] (at 50.0 µM), -24.8% (inactive) and -8.15% (inactive). Further, the growth inhibition was -3% (inactive) in assay [5] (setting [7]); -5% (inactive) in assay [5] (setting [8]); -2.4% (inactive) and -19.2% (inactive) in assay [5] (at 50.0 µM); -3% (inactive) in assay [6] (setting [7]); -5% (inactive) in assay [6] (setting [8]); 6% (inactive) and 0.5% (inactive) in assay [6] (at 50.0 µM).

Source of the values: PubChem BioAssay (NCI).
